PubChem BioAssay (NCATS)
Results filed as inconclusive are left out. Values without a mark were called inactive. Active and inactive are the calls of the source. Calls come from the whole dose curve; as a rule, active = well fitted inhibition curve with a large enough effect; inconclusive = small, poorly fitted or top-dose-only effect; inactive = no such curve, though single readings can be large or run the other way.

test: qHTS to identify inhibitors of the type 1 interferon - major histocompatibility complex class I in skeletal muscle: primary screen against the NCATS Mechanism Interrogation Plate v5.0 (MIPE) Libary (AID 1347411); settings: iHSKM cells + IFN-b, HiBiT-tagged MHC-I luminescence, 24 h; series mostly up to 45.8 µM; activity change, negative = inhibition: at the top concentration; note: nearly all actives have a fitted effect of over 65% in size;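 for activity change, negative = inhibition: plate controls were vehicle for no effect and reference inhibitor for full effect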
Method in brief: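 Immortalized human myoblasts (C25cl48) with HiBit knocked into endogenous HLA-B*08:01 were stimulated with 4 ng/ml IFN-beta and given compounds in 11-point 1:3 titration from 46 uM. After 24 h at 37 C, lytic HiBiT luminescence was read.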
Potency is the fitted concentration of half-maximal effect.

Row | Compound | activity change, negative = inhibition | Potency
1 | CC(C)(C#N)c1cc(Cn2cncn2)cc(C(C)(C)C#N)c1 | 0.663% | –
2 | C[C@@H]1CN(c2c(F)c(N)c3c(=O)c(C(=O)O)cn(C4CC4)c3c2F)C[C@H](C)N1 | -16.2% | –
3 | O=S(=O)(O)CCS | -2.87% | –
4 | Oc1c(Cl)cc(Cl)c2cccnc12 | – | 23.4 µM (active)
5 | CN(Cc1cc(Br)cc(Br)c1N)C1CCCCC1 | -6.33% | –
6 | Cc1oc(=O)oc1CN1CCN(c2cc3c(cc2F)c(=O)c(C(=O)O)c2n3C(C)S2)CC1 (configuration not stated) | -25.5% | –
7 | CN(C)c1ccc(C(=C2C=CC(=[N+](C)C)C=C2)c2ccc(N(C)C)cc2)cc1 | – | 3.7 µM (active)
8 | CCC(=O)O[C@]1(C(=O)CCl)[C@@H](C)C[C@H]2[C@@H]3CCC4=CC(=O)C=C[C@]4(C)[C@@]3(F)[C@@H](O)C[C@@]21C | -41.2% | –
9 | Cc1nnc(NS(=O)(=O)c2ccc(N)cc2)s1 | -14.9% | –
10 | C[C@@H](CN1CC(=O)NC(=O)C1)N1CC(=O)NC(=O)C1 | 23.8% | –
11 | Nc1[nH]c(=O)ncc1F | 7.68% | –
12 | OC(Cn1cncn1)(Cn1cncn1)c1ccc(F)cc1F | 8.98% | –
13 | COc1ccc(C(=O)CC(=O)c2ccc(C(C)(C)C)cc2)cc1 | -7.33% | –
14 | CC(=O)Oc1ccccc1C(=O)Nc1ncc([N+](=O)[O-])s1 | – | 23.4 µM (active)
15 | CC(C)OC(=O)C(C(=O)OC(C)C)=C1SC=CS1 | -4.65% | –
16 | NC(=O)c1cccc(N)c1 | 3.22% | –
17 | CCC(C)(C)c1ccc(CC(C)CN2C[C@@H](C)O[C@@H](C)C2)cc1 (some centres not stated) | -21.6% | –
18 | CC(=O)[C@H]1CC[C@H]2[C@@H]3CC=C4C[C@@H](O)CC[C@]4(C)[C@H]3CC[C@]12C | 7.73% | –
19 | CCCCOc1ccc(CC(=O)NO)cc1 | -8.21% | –

Row | Compound | activity change, negative = inhibition | Potency
20 | CN(CCOc1ccc(CC2SC(=O)NC2=O)cc1)c1ccccn1 (configuration not stated) | -9.36% | –
21 | S=P(N1CC1)(N1CC1)N1CC1 | -1.9% | –
22 | Cn1nnc2c(C(N)=O)ncn2c1=O | -5.31% | –
23 | CC(C)C1CCC(C(=O)N[C@H](Cc2ccccc2)C(=O)O)CC1 (some centres not stated) | -7.37% | –
24 | CCOC(=O)c1ccc(C#Cc2ccc3c(c2)C(C)(C)CCS3)nc1 | -9.49% | –
25 | COCCCOc1cc(C[C@@H](C[C@H](N)[C@@H](O)C[C@H](C(=O)NCC(C)(C)C(N)=O)C(C)C)C(C)C)ccc1OC | -6.71% | –
26 | NNC(=O)c1ccncc1 | -8.49% | –
27 | CC(C)Cn1cnc2c(N)nc3ccccc3c21 | -14.7% [at 15.5 µM] | –
28 | C[C@]12C=CC(=O)C=C1CC[C@@H]1[C@@H]2C(=O)C[C@@]2(C)[C@H]1CC[C@]2(O)C(=O)CO | -18.7% | –
29 | CCN[C@H]1C[C@H](C)S(=O)(=O)c2sc(S(N)(=O)=O)cc21 | 13.1% | –
30 | COC(c1ccccc1)(c1ccccc1)[C@H](Oc1nc(C)cc(C)n1)C(=O)O | -26.8% | –
31 | C#CCN[C@@H]1CCc2ccccc21 | 13.9% | –
32 | CCCOc1ccc(C(=O)OCCN(CC)CC)cc1N | 7.14% | –
33 | NS(=O)(=O)c1cc2c(cc1Cl)NC(C(Cl)Cl)NS2(=O)=O (configuration not stated) | 14.5% | –
34 | CC(C)C[C@H](NC(=O)[C@H](CCc1ccccc1)NC(=O)CN1CCOCC1)C(=O)N[C@@H](Cc1ccccc1)C(=O)N[C@@H](CC(C)C)C(=O)[C@@]1(C)CO1 | – | 0.0262 µM (active)
35 | CNNCc1ccc(C(=O)NC(C)C)cc1 | 7.49% | –
36 | NCCCC(O)(P(=O)(O)O)P(=O)(O)O | 15.7% | –
37 | O=c1oc2c(O)c(O)cc3c(=O)oc4c(O)c(O)cc1c4c23 | -6.82% [at 15.5 µM] | –
